The results in this text go back to PubChem BioAssay (Tox21).

Results filed as inconclusive are left out. Calls of active or inactive are those of the source. Unless noted, the call rests on the fitted dose curve; in most records, active means well fitted curve in the direction sought with a large enough effect in the repeat runs; inconclusive means weak or mixed curves; inactive means no such curve, though single readings can be large; an effect the other way counts as inactive or inconclusive.

Assay [1] is described as follows: qHTS assay to identify small molecule antagonists of the estrogen related receptor (ERR) signaling pathway - cell viability counter screen (AID 1224818). Further: potency means the concentration at half of the fitted maximal effect.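 Further: viability measured after 17.5 h of compound exposure.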 A digest of the protocol: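 Multiplexed counter screen to separate cytotoxic compounds from true ERR modulators. ERR cells received DMSO-dissolved compounds after a 6 h pre-incubation, were exposed 17.5 h at 37 C, then assayed with CellTiter-Fluor fluorescence.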

A short description of assay [2]: qHTS assay to identify small molecule agonists of the estrogen related receptor (ERR) signaling pathway (AID 1224820). Put shortly:
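Cells: ERR line from NTP, 2,000/well. Pre-incubation 6 h, 37 C/5% CO2. Compound (DMSO) pin transfer, 18 h 37 C. One-Glo, 30 min RT, luminescence.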

The test system of assay [3] is estrogen-related receptor alpha (ERRalpha) with PGC-1alpha coactivator, human. As to the kind of experiment: qHTS assay to identify small molecule antagonists of the estrogen related receptor signaling pathway with the pleiotropic PPARgamma coactivator (PGC) (AID 1224821; calls by dose curve; further: nearly all actives have a fitted effect of over 50% in size; further: potency means the concentration at half of the fitted maximal effect). A digest of the protocol: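 Luminescent read-out (One-Glo, 30 min at room temperature) following 18 h treatment of PGC/ERR cells at 37 C with compounds delivered in DMSO. Cells had settled 6 h at 37 C/5% CO2 before dosing.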

Assay [4] is described as follows: qHTS assay to identify small molecule antagonists of the estrogen related receptor signaling pathway with the pleiotropic PPARgamma coactivator (PGC) cell viability counter screen (AID 1224822; further: potency means the concentration at half of the fitted maximal effect;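 further: viability read after 17.5 h compound exposure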). A digest of the protocol:
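Cells: PGC/ERR, 2,000/well, 1536-well format. Pre-incubation 6 h, 37 C/5% CO2. Compound exposure 17.5 h, 37 C. Detection: CellTiter-Fluor, 30 min, fluorescence.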

A short description of assay [5]: qHTS assay to identify small molecule agonists of the estrogen related receptor signaling pathway with the pleiotropic PPARgamma coactivator (PGC) (AID 1224823). Further: potency means the concentration at half of the fitted maximal effect. Put shortly:
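Steps: plate PGC/ERR cells at 2,000 cells/well; incubate 6 h, 37 C/5% CO2; pin-transfer compounds (DMSO); incubate 18 h, 37 C; add One-Glo; 30 min RT; read luminescence.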

Assay [6] in a line: qHTS assay to identify small molecule antagonists of the estrogen related receptor (ERR) signaling pathway (AID 1224819; further: nearly all actives have a fitted effect of over 50% in size; further: potency means the concentration at half of the fitted maximal effect). A digest of the protocol: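 Seed ERR cells 2,000/well; rest 6 h at 37 C/5% CO2; pin compounds in DMSO; incubate 18 h at 37 C; add One-Glo; wait 30 min at room temperature; measure luminescence.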

`Clc1ccc(N2CCN(Cc3c[nH]c4ncccc34)CC2)cc1`: the Potency result in assay [1], in assay [2], in assay [3], in assay [4] and in assay [5] was “inactive” each time.

`CNC(=O)[C@H]1O[C@@H](n2cnc3c(NCc4cccc(I)c4)ncnc32)[C@H](O)C1O` (stereo partly drawn): the Potency result in assay [1], in assay [2], in assay [3] and in assay [4] was “inactive” in each case. Besides, the Potency in assay [5] is 0.944 µM (active).

Regarding `c1ccc2c(c1)CC(N1CCN(c3cccc4c3OCCO4)CC1)C2`, the Potency entry in assay [1], in assay [2], in assay [3], in assay [4] and in assay [5] was “inactive” throughout.

As for `O=C(O)c1ccccc1Nc1ccccc1`, the Potency entry in assay [1], in assay [2], in assay [3] and in assay [4] was “inactive” throughout.

As for `C[C@H](Cc1ccccc1)Nc1ncnc2c1ncn2[C@@H]1O[C@H](CO)C(O)[C@H]1O` (stereo partly drawn), the Potency result in assay [1], in assay [6], in assay [3] and in assay [4] was “inactive” throughout. In assay [5], the Potency is 10.2 µM (active).

Take `O=S(=O)(c1cccc2c(Cl)cccc12)N1CCCNCC1`: the Potency entry in assay [1], in assay [6], in assay [3], in assay [4] and in assay [5] was “inactive” each time.

For `CC[n+]1c(/C=C/C=C2/N(C)c3ccccc3C2(C)C)sc2ccccc21`, the Potency in assay [1] is 9.08 µM (active); in assay [3] it was 0.492 µM (active); in assay [4], 3.9 µM (active). The Potency result in assay [2] and in assay [5] was “inactive” throughout.

Consider `O=C(Nc1ccncc1)c1cc([N+](=O)[O-])ccc1Cl`, for which the Potency result in assay [1], in assay [2], in assay [3] and in assay [4] was “inactive” in each case.

On to `CNc1ncnc2c1ncn2[C@H]1C[C@H](OP(=O)(O)O)[C@@H](COP(=O)(O)O)O1`, for which the Potency result in assay [1], in assay [6], in assay [3], in assay [4] and in assay [5] was “inactive” in each case.

As for `Nc1nc(OCC2CCCCC2)c2[nH]cnc2n1`, the Potency result in assay [1], in assay [2], in assay [3], in assay [4] and in assay [5] was “inactive” throughout.

On to `O=C(O)c1ccccc1Nc1cccc(OCc2ccc3ccccc3n2)c1`, for which the Potency entry in assay [1], in assay [2], in assay [3], in assay [4] and in assay [5] was “inactive” each time.

For `COc1cc2c(CCNC(C)=O)c[nH]c2cc1Cl`, the Potency entry in assay [1], in assay [6], in assay [4] and in assay [5] was “inactive” in each case.

In the case of `Cc1cc(NC2CCCCC2)nc(-n2nc(C)cc2C)n1`, the Potency entry in assay [1] and in assay [5] was “inactive” in each case. Moreover, the Potency in assay [6] is 10.2 µM (active).

`COC(=O)[C@H](NC(=O)c1cc(-c2ccccc2)nc2ccccc12)c1ccccc1`: the Potency entry in assay [1], in assay [2], in assay [3], in assay [4] and in assay [5] was “inactive” in each case.

As for `CC(C)[C@@H]1CC[C@@H](C)C[C@@H]1P(=O)(c1ccccc1)c1ccccc1`, the Potency result in assay [1], in assay [6], in assay [3], in assay [4] and in assay [5] was “inactive” each time.

Regarding `CC(=O)[C@H]1CCC2C3CC=C4C[C@@H](OS(=O)(=O)O)CC[C@]4(C)C3CC[C@@]21C` (stereo partly drawn), the Potency result in assay [1], in assay [6], in assay [3], in assay [4] and in assay [5] was “inactive” throughout.

In the case of `CC(/C=C/c1cccc(Oc2ccc(F)cc2)c1)N(O)C(N)=O` (stereo not drawn), the Potency entry in assay [1], in assay [2], in assay [3], in assay [4] and in assay [5] was “inactive” throughout.

As for `COc1cc(C(O)C(=O)O)ccc1O` (stereo not drawn), the Potency entry in assay [1], in assay [6], in assay [3], in assay [4] and in assay [5] was “inactive” each time.

For `COc1ccccc1N1CCN(CCN(C(=O)c2ccc(F)cc2)c2ccccn2)CC1`, the Potency result in assay [1], in assay [2], in assay [3], in assay [4] and in assay [5] was “inactive” in each case.

As to `O=c1[nH]c(=S)[nH]c(-c2ccccc2)c1Cc1c(O)ccc2ccccc12`, the Potency result in assay [1], in assay [2], in assay [3] and in assay [4] was “inactive” each time.

On to `CC(C)NC[C@@H](O)c1ccc(O)c(O)c1`, for which the Potency result in assay [1], in assay [6], in assay [3], in assay [4] and in assay [5] was “inactive” in each case.

Consider `N[C@H](C(=O)O)[C@H]1C[C@@H]1C(=O)O`, for which the Potency result in assay [1], in assay [6], in assay [3], in assay [4] and in assay [5] was “inactive” in each case.

Regarding `Oc1ccc(Cn2cc[nH]c2=S)cc1`, the Potency entry in assay [1], in assay [6], in assay [3], in assay [4] and in assay [5] was “inactive” each time.

Regarding `OCc1ccc(-c2nn(Cc3ccccc3)c3ccccc23)o1`, the Potency result in assay [1], in assay [2], in assay [3], in assay [4] and in assay [5] was “inactive” in each case.

Consider `O=C(O)C1CCCN(CCC=C(c2ccccc2)c2ccccc2)C1` (stereo not drawn), for which the Potency entry in assay [1], in assay [6], in assay [3], in assay [4] and in assay [5] was “inactive” throughout.

In the case of `COc1ccc(CCn2nnnc2C2(c3ccc(C)cc3)CC2)cc1`, the Potency entry in assay [1], in assay [2], in assay [3], in assay [4] and in assay [5] was “inactive” in each case.

As for `COc1ccc(-c2cc(=O)c3c(O)c(OC)c(OC)cc3o2)cc1O`, the Potency result in assay [1], in assay [2], in assay [3] and in assay [4] was “inactive” throughout.

For the compound `C[C@@H](N)C1CCC(C(=O)Nc2ccncc2)CC1` (stereo partly drawn), the Potency entry in assay [1], in assay [2] and in assay [4] was “inactive” each time. Further, the Potency in assay [3] is 14.4 µM (active).

On to `CCNc1nc2c(ncn2[C@H]2C[C@H](O)[C@@H](CO)O2)c(=O)[nH]1`, for which the Potency result in assay [1], in assay [6], in assay [3], in assay [4] and in assay [5] was “inactive” in each case.

Take `CC(C)(C)[C@]1(O)CCN2C[C@H]3c4ccccc4CCc4cccc(c43)[C@@H]2C1`: the Potency entry in assay [1], in assay [2] and in assay [4] was “inactive” each time. Also, the Potency in assay [3] was 17.4 µM (active).

In the case of `CC1(C)CCC(NC(=O)[C@@H](N)CCC(=O)O)CC1`, the Potency entry in assay [1], in assay [6], in assay [3], in assay [4] and in assay [5] was “inactive” each time.

Take `Cn1c(=O)c2[nH]c(-c3ccc(S(=O)(=O)O)cc3)nc2n(C)c1=O`: the Potency entry in assay [1], in assay [6], in assay [4] and in assay [5] was “inactive” each time.

Consider `CC[N+](CC)(CC)CC(=O)Nc1c(C)cccc1C`, for which the Potency entry in assay [1], in assay [6], in assay [4] and in assay [5] was “inactive” throughout.

In the case of `NC(=Nc1ccccc1)NC(=O)c1nc(Cl)c(N)nc1N`, the Potency entry in assay [1], in assay [6], in assay [3], in assay [4] and in assay [5] was “inactive” throughout.

Turning to `CC(C)COC(=O)OCN1C(=O)CN(CCN2CC(=O)N(COC(=O)OCC(C)C)C(=O)C2)CC1=O`, the Potency result in assay [1], in assay [6], in assay [4] and in assay [5] was “inactive” throughout.
